From the supplement of paper PMC11624193, “Coupling cellular drug-target engagement to downstream pharmacology with CeTEAM” (Nature Communications, 2024)
A number with no mark means an inactive call.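 The calls were made as follows: active = log2 fold change beyond 2 SD from the library mean after excluding viability outliers; inactive = within 2 SD.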

What follows are compounds tested against PARP1 L713F-nLuc biosensor (HCT116) (UniProt P09874) (assay: PARP1 L713F-nLuc/akaLuc ratio relative to DMSO control (biosensor stabilization) (fold change); higher = more PARP1 biosensor stabilization (target engagement / stabilizer), active = hit call of the paper). Conditions: stock concentration (mM; final µM = stock mM x 1): 10; 24 h.
Chain of PARP1 L713F-nLuc biosensor (HCT116) (P09874 whole entry L713F, looked up): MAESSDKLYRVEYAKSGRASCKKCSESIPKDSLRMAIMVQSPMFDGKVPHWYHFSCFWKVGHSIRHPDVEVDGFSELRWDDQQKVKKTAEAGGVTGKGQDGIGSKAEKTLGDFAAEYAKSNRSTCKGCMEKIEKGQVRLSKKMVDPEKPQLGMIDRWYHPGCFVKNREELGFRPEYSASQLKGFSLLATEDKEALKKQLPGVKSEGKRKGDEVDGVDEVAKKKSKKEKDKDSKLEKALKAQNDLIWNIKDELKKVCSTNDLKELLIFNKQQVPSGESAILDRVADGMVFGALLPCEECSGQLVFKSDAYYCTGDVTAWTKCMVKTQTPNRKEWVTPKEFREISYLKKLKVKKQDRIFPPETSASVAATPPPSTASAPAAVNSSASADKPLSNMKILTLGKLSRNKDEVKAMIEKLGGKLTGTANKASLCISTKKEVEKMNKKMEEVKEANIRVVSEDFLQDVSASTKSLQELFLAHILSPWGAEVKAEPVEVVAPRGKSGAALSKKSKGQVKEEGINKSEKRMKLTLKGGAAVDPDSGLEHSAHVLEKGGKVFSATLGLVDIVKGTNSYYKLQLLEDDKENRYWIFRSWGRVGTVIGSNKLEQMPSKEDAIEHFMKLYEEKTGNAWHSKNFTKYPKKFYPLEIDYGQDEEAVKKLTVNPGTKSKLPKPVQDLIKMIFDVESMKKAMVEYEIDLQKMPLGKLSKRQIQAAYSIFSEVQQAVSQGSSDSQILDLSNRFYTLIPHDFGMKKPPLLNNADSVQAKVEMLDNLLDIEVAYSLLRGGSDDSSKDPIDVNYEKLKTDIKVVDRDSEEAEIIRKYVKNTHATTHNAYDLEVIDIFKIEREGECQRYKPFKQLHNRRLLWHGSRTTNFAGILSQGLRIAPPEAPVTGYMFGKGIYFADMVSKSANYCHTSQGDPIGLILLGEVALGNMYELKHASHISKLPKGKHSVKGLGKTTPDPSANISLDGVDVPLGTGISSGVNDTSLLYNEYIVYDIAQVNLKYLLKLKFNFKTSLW

Point of comparison: CC#CC(=O)N1CCC[C@H]1c1nc(-c2ccc(C(=O)Nc3ccccn3)cc2)c2c(N)nccn12 [Acalabrutinib (ACP-196)], “PARP1 L713F-nLuc/akaLuc ratio” value 1.28. Against it:
- Nc1ncc(-c2cccc(N3CCNCC3)c2)cc1C(=O)Nc1ccncc1 [PKC-iota inhibitor 1] — lower, 1.02
- C=CC(=O)Nc1cc(Nc2nccc(-c3cn(C)c4ccccc34)n2)c(OC)cc1N(C)CCN(C)C [Osimertinib (AZD9291)] — lower, 0.371
- C=C(c1ccc(C(=O)O)cc1)c1cc2c(cc1C)C(C)(C)CCC2(C)C [Bexarotene] — lower, 0.719
- COc1cc(OC)cc(N(CCNC(C)C)c2ccc3ncc(-c4cnn(C)c4)nc3c2)c1 — lower, 1.09
- C=CC(=O)N1C[C@H](Nc2ncnc3[nH]ccc23)CC[C@@H]1C [Ritlecitinib] — lower, 1.01
- CCCCOc1ccc(CC(=O)NO)cc1 [Bufexamac] — lower, 1.03
